Consider 16 molecules from PubChem BioAssay (NCI).

Molecules are shown by their SMILES. Compounds without any hit were thinned out: in the full panel of roughly 83,000, 20% have a hit.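 Assay: single dose, 48 h. Readout: percent growth (0 = no net growth; negative = cell death). Active: <10.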 Values without a mark were called inactive. Activity calls are given as the source filed them.

Test systems include T-47D breast; BT-549 breast; MDA-MB-435 melanoma; SW-620 colon; MCF7 breast; HCT-116 colon; HCC-2998 colon; KM12 colon.
Holding throughout (experiment): NCI-60 one-dose screen, 48 h (100 = growth as untreated, 0 = no growth, -100 = all killed)
What all share (conditions): 10 µM unless noted

With `COc1cccc(C2C(C#N)=C(N)Oc3c2ccc2ccccc32)c1` (stereo not drawn), the growth in the assay with T-47D breast was 69.5%; in the assay with BT-549 breast it was 28.3%; in the assay with MDA-MB-435 melanoma, 6.77% (active); in the assay with SW-620 colon it was 30.3%; with MCF7 breast it was 10.8%; in the assay on HCT-116 colon, 5.1% (active). The growth in the assay on HCC-2998 colon was 23.6%; in the assay on KM12 colon it was 11.9%.
Take `O=C(/C=C/c1cccc([N+](=O)[O-])c1)c1ccc(Nc2nc(Nc3ccc(F)cc3)nc(Nc3ccc(Cl)cc3)n2)cc1`: the growth with T-47D breast is 81.4%; in the assay on BT-549 breast, 103%; with MDA-MB-435 melanoma, 102%; with SW-620 colon it was 104%; in the assay with MCF7 breast it was 67.1%; in the assay with HCT-116 colon, 97.1%. In addition, the results for the growth with HCC-2998 colon and in the assay on KM12 colon were 103% and 105%, respectively.
Consider `COC(CCP(=O)(c1ccccc1)c1ccccc1)(C(=O)c1ccccc1)c1ccccc1` (stereo not drawn), for which the growth in the assay with T-47D breast was 47.6%; with BT-549 breast, 60.4%; in the assay with MDA-MB-435 melanoma, 71.4%; in the assay with SW-620 colon, 76%; in the assay with MCF7 breast, 35.1%; in the assay with HCT-116 colon it was 45.5%. Moreover, the growth in the assay on HCC-2998 colon is 72.7%; in the assay with KM12 colon it was 57.3%.
With `Cc1ccc(C(=O)Nc2ccc(CN3CCN(C)CC3)c(C(F)(F)F)c2)cc1C#Cc1cnc(N)c2ccccc12`, the growth in the assay with T-47D breast was 30.5%; in the assay on BT-549 breast, 51.3%; in the assay with MDA-MB-435 melanoma it was -97% (active); with SW-620 colon, -88.4% (active); in the assay on MCF7 breast, -81.5% (active); in the assay on HCT-116 colon, -90.5% (active). The growth was -83.5% (active) in the assay with HCC-2998 colon and -83.1% (active) with KM12 colon.
Regarding `COc1ccc(S(=O)(=O)NC2c3ccccc3CC2O)cc1OC` (stereo not drawn), the growth in the assay with T-47D breast is 105%; in the assay on BT-549 breast it was 112%; in the assay with MDA-MB-435 melanoma it was 105%; in the assay with SW-620 colon, 100%; with MCF7 breast, 97.3%; with HCT-116 colon it was 104%. The growth in the assay with HCC-2998 colon was 99.8%; in the assay on KM12 colon it was 101%.
On to `Cc1c2cnccc2c(C)c2c1c1cc(C(=O)O)ccc1n2C`, for which the growth in the assay with T-47D breast is -10.2% (active); in the assay with BT-549 breast, -1.22% (active); in the assay with MDA-MB-435 melanoma, 5.58% (active); in the assay with SW-620 colon it was 7.21% (active); in the assay with MCF7 breast, 1.28% (active); in the assay with HCT-116 colon it was 2.6% (active). Moreover, the growth is 4.89% (active) in the assay with HCC-2998 colon and 5.47% (active) with KM12 colon.
As for `COc1cc(C2=Nc3c(N)nc(N)nc3NC(c3cccc(Nc4ccnc5cc(C(F)(F)F)ccc45)c3)C2)cc(OC)c1OC` (stereo not drawn), the growth in the assay on T-47D breast is 95.4%; in the assay on BT-549 breast it was 112%; with MDA-MB-435 melanoma it was 69.2%; with SW-620 colon, 78.7%; in the assay on MCF7 breast, 37.3%; in the assay on HCT-116 colon, 48.9%. The growth is 77.2% with HCC-2998 colon and 66.4% in the assay on KM12 colon.
Take `CCN(CC)CCN1C(=O)c2c(c(C)c3c(oc4cc(OC)ccc43)c2C)C1=O`: the growth in the assay with T-47D breast was 104%; in the assay with BT-549 breast, 98.2%; in the assay with MDA-MB-435 melanoma it was 95.6%; in the assay on SW-620 colon, 96.3%; in the assay on MCF7 breast it was -8.69% (active); in the assay with HCT-116 colon, 94.1%. Moreover, the growth was 103% with HCC-2998 colon and 102% in the assay with KM12 colon.
Turning to `C=CCNc1nc(O)c(/C=C2\C=Nc3ncccc32)s1`, the growth in the assay on T-47D breast was -8.68% (active); in the assay with BT-549 breast, -29.5% (active); in the assay on MDA-MB-435 melanoma, 21.1%; with SW-620 colon, 7.39% (active); with MCF7 breast, 3.5% (active); in the assay with HCT-116 colon, 6.31% (active). Besides, the growth was 44.6% in the assay on HCC-2998 colon and 7.86% (active) with KM12 colon.
For the molecule `O=C(Cn1cc(CSc2nc3ccccc3o2)nn1)Nc1ccc([N+](=O)[O-])cc1`, the growth with T-47D breast was 87.9%; in the assay with BT-549 breast it was 96.7%; in the assay on MDA-MB-435 melanoma it was 99.1%; in the assay on SW-620 colon it was 102%; in the assay on MCF7 breast it was 96.8%; in the assay on HCT-116 colon, 97.6%. The growth with HCC-2998 colon is 110%; in the assay on KM12 colon it was 94.8%.
Turning to `Nc1cc(-c2ccc(Cl)cc2)nn1-c1nc(-c2ccc(Br)cc2)cs1`, the growth in the assay on T-47D breast was 98.2%; with BT-549 breast, 100%; in the assay with MDA-MB-435 melanoma, 99.7%; in the assay on SW-620 colon, 106%; in the assay on MCF7 breast, 89.8%; with HCT-116 colon, 94.4%. Besides, the growth in the assay with HCC-2998 colon was 101%; with KM12 colon, 104%.
For the molecule `O=C(OCC(O)C(=O)NC12CC3CC(CC(C3)C1)C2)c1cccc(Br)c1` (stereo not drawn), the growth was 93.2% in the assay with T-47D breast; 115% in the assay with BT-549 breast; 97% in the assay with MDA-MB-435 melanoma; 99.2% in the assay with SW-620 colon; 91.7% in the assay with MCF7 breast; 99% in the assay on HCT-116 colon. Moreover, the values for the growth in the assay with HCC-2998 colon and in the assay with KM12 colon were 114% and 107%, respectively.
Turning to `CCOC(=O)CCC(=O)P(=O)(O)O`, the growth is 98.6% in the assay with T-47D breast; 101% in the assay with BT-549 breast; 125% in the assay with MDA-MB-435 melanoma; 96.5% in the assay with SW-620 colon; 110% in the assay with MCF7 breast; 86.2% in the assay on HCT-116 colon. Further, the growth was 99.8% in the assay on HCC-2998 colon and 112% with KM12 colon.
Consider `C=CCNc1ccc2c3c(cccc13)C(=O)N(CC=C)C2=O`, for which the growth was 83% with T-47D breast; 98.4% with BT-549 breast; 109% in the assay with MDA-MB-435 melanoma; 108% in the assay on SW-620 colon; 34% with MCF7 breast; 86.5% with HCT-116 colon. Also, the values for the growth with HCC-2998 colon and with KM12 colon were 106% and 101%, respectively.
For the molecule `CC1=NN(c2cccc(Cl)c2)C(=O)/C1=C\C=C\c1ccccc1`, the growth with T-47D breast was 36.7%; with BT-549 breast it was 78.4%; in the assay on MDA-MB-435 melanoma, 13.6%; in the assay on SW-620 colon, 1.26% (active); in the assay with MCF7 breast it was 10.9%; in the assay with HCT-116 colon it was -89.2% (active). The growth in the assay on HCC-2998 colon is 30.9%; in the assay with KM12 colon it was 16.1%.
Consider `C#C[C@]1(O)CC[C@H]2[C@@H]3CC=C4c5sc(-c6ccccc6)nc5CC[C@]4(C)[C@H]3CC[C@@]21C`, for which the growth in the assay on T-47D breast was 92.7%; in the assay with BT-549 breast, 86.2%; in the assay with MDA-MB-435 melanoma, 93.6%; with SW-620 colon, 89.9%; in the assay on MCF7 breast, 51.2%; with HCT-116 colon, 78.2%. In addition, the growth was 97.4% in the assay with HCC-2998 colon and 78.9% with KM12 colon.
